In the supplement of paper PMC11732987, “Enantioselective OTUD7B fragment discovery through chemoproteomics screening and high-throughput optimisation” (Communications Chemistry, 2025):

Assays:
Assay in all cases: log2 ratio of Biotin-Ahx-Ub-VS probe labelling (fragment/DMSO); higher = less target engagement (more negative = stronger competition), active = hit call of the paper (q ≤ 0.05, log2 ratio ≤ -1)
Details in all cases: compound concentration: 200 uM; treatment time: 3 h
[1] = target: T1, OTUD6B (UniProt Q8N6M0)
T1 sequence (whole entry): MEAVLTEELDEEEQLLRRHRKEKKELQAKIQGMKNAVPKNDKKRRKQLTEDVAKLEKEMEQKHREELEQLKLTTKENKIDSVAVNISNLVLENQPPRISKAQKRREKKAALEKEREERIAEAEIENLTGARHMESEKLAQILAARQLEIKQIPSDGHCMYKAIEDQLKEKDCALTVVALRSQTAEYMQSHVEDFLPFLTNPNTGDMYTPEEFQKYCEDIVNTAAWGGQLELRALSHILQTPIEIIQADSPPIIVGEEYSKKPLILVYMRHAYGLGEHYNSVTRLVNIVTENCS
Outline: (§1)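 Lysate from HEK293T cells, 495 µg per sample in Tris/CHAPS/IGEPAL buffer with protease inhibitors, was treated for 3 h in triplicate with fragment at 200 µM or vehicle. Biotin-Ahx-Ub-VS was next added at 0.5 µM final for 1 h. The labelled DUBs were enriched with NeutrAvidin, digested with LysC and trypsin, and run by diaPASEF LC-MS/MS, with values given as average log2 fragment/vehicle ratios by unpaired t-test on global-median-normalised Spectronaut quantities of proteins with ≥2 unique peptides.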

[2] = target: T2, OTUD7B (UniProt Q6GQQ9)
T2 sequence (whole entry): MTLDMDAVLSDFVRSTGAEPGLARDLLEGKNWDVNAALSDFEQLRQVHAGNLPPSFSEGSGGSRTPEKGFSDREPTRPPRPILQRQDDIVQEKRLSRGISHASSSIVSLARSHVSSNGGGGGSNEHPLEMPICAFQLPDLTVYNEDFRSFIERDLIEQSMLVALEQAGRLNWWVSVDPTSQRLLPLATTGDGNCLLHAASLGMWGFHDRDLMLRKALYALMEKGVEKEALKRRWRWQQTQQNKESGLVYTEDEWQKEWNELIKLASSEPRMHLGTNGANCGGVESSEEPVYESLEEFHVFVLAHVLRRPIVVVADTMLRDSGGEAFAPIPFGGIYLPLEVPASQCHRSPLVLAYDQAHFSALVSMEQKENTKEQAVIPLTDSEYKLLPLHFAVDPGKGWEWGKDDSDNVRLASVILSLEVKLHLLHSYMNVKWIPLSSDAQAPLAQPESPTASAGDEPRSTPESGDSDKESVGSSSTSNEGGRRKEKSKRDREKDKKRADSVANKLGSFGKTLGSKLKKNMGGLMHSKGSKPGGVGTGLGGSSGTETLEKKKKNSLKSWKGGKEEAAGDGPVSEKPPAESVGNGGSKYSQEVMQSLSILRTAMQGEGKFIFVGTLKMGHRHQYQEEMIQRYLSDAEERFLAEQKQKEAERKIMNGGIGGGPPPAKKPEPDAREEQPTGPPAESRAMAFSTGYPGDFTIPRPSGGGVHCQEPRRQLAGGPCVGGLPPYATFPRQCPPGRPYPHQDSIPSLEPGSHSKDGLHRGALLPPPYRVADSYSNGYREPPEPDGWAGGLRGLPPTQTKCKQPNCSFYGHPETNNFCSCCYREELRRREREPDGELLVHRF
Outline: as §1

[3] = target: PRPF8 (UniProt Q6P2Q9)
Outline: as §1

[4] = target: T3, PSMD7 (UniProt P51665)
T3 sequence (whole entry): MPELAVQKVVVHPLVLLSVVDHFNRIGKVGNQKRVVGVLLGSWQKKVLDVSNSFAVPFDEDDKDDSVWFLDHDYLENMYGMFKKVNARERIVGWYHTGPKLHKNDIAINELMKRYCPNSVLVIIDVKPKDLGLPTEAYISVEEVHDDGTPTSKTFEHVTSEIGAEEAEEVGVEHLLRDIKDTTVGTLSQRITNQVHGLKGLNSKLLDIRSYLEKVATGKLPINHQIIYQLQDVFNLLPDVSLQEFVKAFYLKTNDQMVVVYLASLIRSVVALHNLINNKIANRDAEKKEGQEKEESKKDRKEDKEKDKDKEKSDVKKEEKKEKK
Outline: as §1

[5] = target: UCHL1 (UniProt P09936)
Chain of UCHL1 (P09936 whole entry, looked up): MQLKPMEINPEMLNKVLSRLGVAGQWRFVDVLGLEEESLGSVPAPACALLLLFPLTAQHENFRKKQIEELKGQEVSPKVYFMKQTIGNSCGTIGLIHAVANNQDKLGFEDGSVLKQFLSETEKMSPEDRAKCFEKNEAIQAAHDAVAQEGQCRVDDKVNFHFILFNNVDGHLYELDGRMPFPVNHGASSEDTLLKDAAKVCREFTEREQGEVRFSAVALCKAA
Outline: as §1

[6] = target: T4, UCHL3 (UniProt P15374)
T4 sequence (whole entry): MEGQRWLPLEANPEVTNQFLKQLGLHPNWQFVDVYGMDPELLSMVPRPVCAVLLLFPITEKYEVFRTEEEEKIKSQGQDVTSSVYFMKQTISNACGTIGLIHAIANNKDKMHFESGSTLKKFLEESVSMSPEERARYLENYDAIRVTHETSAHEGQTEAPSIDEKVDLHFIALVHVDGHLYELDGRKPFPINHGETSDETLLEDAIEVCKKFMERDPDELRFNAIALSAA
Outline: as §1

[7] = target: T5, UCHL5 (UniProt Q9Y5K5)
T5 sequence (whole entry): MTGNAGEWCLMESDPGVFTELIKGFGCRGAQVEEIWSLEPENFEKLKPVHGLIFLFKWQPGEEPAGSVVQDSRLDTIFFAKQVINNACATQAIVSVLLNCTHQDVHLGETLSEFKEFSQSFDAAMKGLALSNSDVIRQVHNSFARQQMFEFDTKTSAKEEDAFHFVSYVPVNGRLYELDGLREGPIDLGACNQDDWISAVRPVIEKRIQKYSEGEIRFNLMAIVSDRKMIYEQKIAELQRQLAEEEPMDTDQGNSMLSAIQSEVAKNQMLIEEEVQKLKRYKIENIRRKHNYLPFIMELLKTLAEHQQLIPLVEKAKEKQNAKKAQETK
Outline: as §1

[8] = target: USP10 (UniProt Q14694)
Chain of USP10 (Q14694 whole entry): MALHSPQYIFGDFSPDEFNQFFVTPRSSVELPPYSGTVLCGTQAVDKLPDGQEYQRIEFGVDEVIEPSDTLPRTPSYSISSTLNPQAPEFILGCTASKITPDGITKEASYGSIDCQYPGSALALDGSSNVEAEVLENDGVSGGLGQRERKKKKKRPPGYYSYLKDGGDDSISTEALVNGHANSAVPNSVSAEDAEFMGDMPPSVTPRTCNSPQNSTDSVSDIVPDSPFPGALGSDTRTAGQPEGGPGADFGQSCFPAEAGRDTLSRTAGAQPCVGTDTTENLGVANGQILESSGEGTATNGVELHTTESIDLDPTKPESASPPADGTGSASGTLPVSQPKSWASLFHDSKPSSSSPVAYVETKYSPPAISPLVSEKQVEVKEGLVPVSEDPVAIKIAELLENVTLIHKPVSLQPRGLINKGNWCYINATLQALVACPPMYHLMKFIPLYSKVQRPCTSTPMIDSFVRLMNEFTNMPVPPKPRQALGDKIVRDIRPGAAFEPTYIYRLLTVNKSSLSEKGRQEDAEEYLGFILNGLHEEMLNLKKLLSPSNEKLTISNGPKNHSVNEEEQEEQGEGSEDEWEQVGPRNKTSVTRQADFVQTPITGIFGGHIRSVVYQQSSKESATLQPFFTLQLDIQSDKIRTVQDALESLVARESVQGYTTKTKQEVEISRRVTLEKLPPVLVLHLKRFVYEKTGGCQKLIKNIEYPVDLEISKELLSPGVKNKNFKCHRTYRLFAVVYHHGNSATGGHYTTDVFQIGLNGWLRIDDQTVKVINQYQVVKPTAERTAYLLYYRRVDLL
Outline: as §1

[9] = target: T6, USP15 (UniProt Q9Y4E8)
T6 sequence (whole entry): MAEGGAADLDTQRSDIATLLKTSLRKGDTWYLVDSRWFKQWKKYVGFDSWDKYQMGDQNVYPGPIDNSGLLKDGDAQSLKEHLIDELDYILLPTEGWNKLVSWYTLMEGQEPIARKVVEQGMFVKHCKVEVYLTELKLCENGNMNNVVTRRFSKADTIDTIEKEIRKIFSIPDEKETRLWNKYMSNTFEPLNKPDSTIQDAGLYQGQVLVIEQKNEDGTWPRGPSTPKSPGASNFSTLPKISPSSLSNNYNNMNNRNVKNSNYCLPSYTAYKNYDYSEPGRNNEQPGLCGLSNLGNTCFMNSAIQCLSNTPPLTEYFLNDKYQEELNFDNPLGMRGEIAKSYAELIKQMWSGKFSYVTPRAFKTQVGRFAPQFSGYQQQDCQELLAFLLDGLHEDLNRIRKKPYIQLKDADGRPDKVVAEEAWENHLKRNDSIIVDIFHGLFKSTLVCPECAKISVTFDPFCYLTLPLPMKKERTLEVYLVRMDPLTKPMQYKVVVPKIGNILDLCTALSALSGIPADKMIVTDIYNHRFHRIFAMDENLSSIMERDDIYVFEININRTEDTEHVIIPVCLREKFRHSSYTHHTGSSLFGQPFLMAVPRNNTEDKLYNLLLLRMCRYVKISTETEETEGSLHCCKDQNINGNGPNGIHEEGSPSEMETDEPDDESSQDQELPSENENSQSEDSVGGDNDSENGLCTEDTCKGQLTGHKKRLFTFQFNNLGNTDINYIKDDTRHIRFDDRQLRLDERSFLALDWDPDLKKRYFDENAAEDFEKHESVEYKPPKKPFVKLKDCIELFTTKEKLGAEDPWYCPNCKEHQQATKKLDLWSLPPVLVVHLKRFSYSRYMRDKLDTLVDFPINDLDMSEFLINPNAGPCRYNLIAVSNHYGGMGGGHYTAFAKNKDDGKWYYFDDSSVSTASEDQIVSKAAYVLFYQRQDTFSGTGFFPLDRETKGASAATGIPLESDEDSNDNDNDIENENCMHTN
Outline: as §1

[10] = target: USP16 (UniProt Q9Y5T5)
Chain of USP16 (Q9Y5T5 whole entry, looked up): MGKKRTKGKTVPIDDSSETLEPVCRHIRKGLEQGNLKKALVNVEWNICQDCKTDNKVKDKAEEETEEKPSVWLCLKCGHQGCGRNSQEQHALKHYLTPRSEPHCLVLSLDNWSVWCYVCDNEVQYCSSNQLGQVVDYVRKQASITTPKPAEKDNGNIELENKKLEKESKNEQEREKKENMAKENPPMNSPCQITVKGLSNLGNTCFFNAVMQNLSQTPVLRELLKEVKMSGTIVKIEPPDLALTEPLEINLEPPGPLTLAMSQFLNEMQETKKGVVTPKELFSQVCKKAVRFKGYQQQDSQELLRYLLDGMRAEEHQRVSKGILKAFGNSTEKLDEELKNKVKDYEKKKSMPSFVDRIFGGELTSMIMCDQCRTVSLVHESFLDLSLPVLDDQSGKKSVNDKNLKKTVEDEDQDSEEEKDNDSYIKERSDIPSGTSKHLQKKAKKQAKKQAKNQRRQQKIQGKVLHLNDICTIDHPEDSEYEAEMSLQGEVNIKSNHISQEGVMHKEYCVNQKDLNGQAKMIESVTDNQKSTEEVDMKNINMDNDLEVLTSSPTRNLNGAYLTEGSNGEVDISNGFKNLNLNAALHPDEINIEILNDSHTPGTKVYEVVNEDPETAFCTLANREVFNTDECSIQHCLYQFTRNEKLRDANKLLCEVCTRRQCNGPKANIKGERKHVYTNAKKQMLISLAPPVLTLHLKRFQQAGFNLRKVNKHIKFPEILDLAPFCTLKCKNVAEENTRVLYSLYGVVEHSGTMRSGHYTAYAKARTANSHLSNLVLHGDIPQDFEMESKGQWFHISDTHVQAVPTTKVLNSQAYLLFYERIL
Outline: as §1

Measured: log2 ratio of Biotin-Ahx-Ub-VS probe labelling

O=C(CCl)NCc1ccc2c(c1)OCO2
inactive: [1] 0.00826 | [2] -0.843 | [3] -0.215 | [4] -0.228 | [6] -0.0636 | [7] -0.325 | [8] -0.00649 | [9] -0.0739 | [10] 0.0675
active: [5] -1.36
